Screening results (PubChem BioAssay)
In the library only some 12% were active in any assay of this set; here they are far more common.
Sm TGR inh: qHTS Assay for the Inhibitors of Schistosoma Mansoni Peroxiredoxins; purified TGR, DTNB reduction, TNB absorbance 405 nm; actives 3% (n = 360,000); Potency, µM (highest dose often 114 µM), most hits filed as inhibitors; Schistosoma mansoni thioredoxin glutathione reductase (TGR), Q962Y6; further: nearly all actives have a fitted effect of over 60% in size
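TGR 20 nM + NADPH 100 uM (dispensed conc.), cpd preinc 15 min RT; start with NADPH (500 uM addition) then DTNB (15 mM addition). Kinetic TNB absorbance, 405 nm filter. Four-parameter Hill fit across titration.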
AmpC no deterg: qHTS Inhibitors of AmpC Beta-Lactamase (assay without detergent); AmpC nitrocefin hydrolysis, absorbance 480 nm, 0.0001% Triton; Potency, µM (titrated, usually from 57.1 µM), actives largely listed as inhibitors; actives 0.52% (n = 330,000); further: nearly all actives have a fitted effect of over 20% in size
Target sequence (P00811 whole entry, looked up): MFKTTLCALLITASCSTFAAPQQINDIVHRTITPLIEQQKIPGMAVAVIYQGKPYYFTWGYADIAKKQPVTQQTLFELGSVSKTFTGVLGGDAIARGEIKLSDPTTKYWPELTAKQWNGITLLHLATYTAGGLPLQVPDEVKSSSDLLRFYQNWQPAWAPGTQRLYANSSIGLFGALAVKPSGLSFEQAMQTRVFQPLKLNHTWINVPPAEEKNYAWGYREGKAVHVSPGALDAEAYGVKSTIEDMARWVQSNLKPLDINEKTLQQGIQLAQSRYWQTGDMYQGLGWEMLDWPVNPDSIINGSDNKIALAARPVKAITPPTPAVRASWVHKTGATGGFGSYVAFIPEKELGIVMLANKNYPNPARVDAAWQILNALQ
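20 mM phosphate pH 7.0 + 0.01% (detergent screen) or 0.0001% Triton X-100; 5.3 nM AmpC reagent; cpd preinc 15 min RT; nitrocefin (800 uM stock) to start; A480 q20 s × 4 min; Activity was normalised to no-enzyme and no-compound control wells.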
Pf growth 48h: Primary qHTS for delayed death inhibitors of the malarial parasite plastid, 48 hour incubation; P. falciparum luciferase growth in erythrocytes, 48 h; Potency, µM (series often up to 28.7 µM), actives largely listed as inhibitors; actives 5.9% (n = 310,000)
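Luciferase-expressing parasites in RBCs, 2% Hct / 0.1% parasitemia final; RPMI 1640 + 0.5% Albumax; 37 C, 5% CO2, one generation; luminescence read-out, lower signal = inhibition.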
AmpC detergent: qHTS Inhibitors of AmpC Beta-Lactamase (assay with detergent). P00811. AmpC hydrolysis of nitrocefin, absorbance 480 nm, 0.01% Triton. Potency, µM (top dose mostly 114 µM), most hits filed as inhibitors. actives 0.041% (n = 370,000); further: nearly all actives have a fitted effect of over 25% in size
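20 mM phosphate pH 7.0 + 0.01% (detergent screen) or 0.0001% Triton X-100; 5.3 nM AmpC reagent; cpd preinc 15 min RT; nitrocefin (800 uM stock) to start; A480 q20 s × 4 min; Activity was normalised to no-enzyme and no-compound control wells.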
Pf growth 96h: Primary qHTS for delayed death inhibitors of the malarial parasite plastid, 96 hour incubation; P. falciparum luciferase reporter growth, 96 h; Potency, µM (highest dose often 28.7 µM), actives largely listed as inhibitors; actives 6.9% (n = 320,000); AID 504834, 2011
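Two parasite generations (96 h, 37 C, 5% CO2) of compound exposure in infected erythrocytes (0.05% parasitemia, 2% hematocrit). Luciferase-reporter P. falciparum; decreased luminescence indicates inhibited growth, aimed at apicoplast-acting delayed death.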
SARS PLpro yeast: qHTS of Yeast-based Assay for SARS-CoV PLP | S. cerevisiae expressing SARS-CoV PLpro, growth rescue | Potency, µM (doses to about 32.9 µM), actives largely listed as activators | actives 0.19% (n = 330,000) | AID 485353, 2010; calls by dose curve; further: nearly all actives have a fitted effect of over 55% in size
Large screens that a line does not name were inactive. Unless noted, the call rests on the fitted dose curve; in most records, active means well fitted curve in the direction sought with a large enough effect; inconclusive means small, poorly fitted or top-dose-only effect, or another doubt; inactive means no such curve, though single readings can be large; an effect the other way counts as inactive or inconclusive.

N/C(=N\OC(=O)C(c1ccccc1)c1ccccc1)c1ccncc1	Pf growth 48h 2.9µM, Pf growth 96h inconclusive
OCc1ccnc2c(O)cccc12	Sm TGR inh 14.1µM, Pf growth 48h 2.33µM, Pf growth 96h inconclusive
N#Cc1cccc(-n2c(-c3ccccc3)nnc2-c2ccccc2)c1C#N	Pf growth 48h 5.22µM (no result: Pf growth 96h)
O=C(O)COc1ccccc1/C=N/NC(=O)c1cc2ccccc2cc1O	none
Cc1ccc(C(=O)c2cc(C)sc2NC(=O)CN2CCN(C(=O)c3ccco3)CC2)cc1	Pf growth 48h 1.3µM, AmpC detergent inconclusive
O=C(c1ccco1)N1N=C(c2cccs2)CC1c1ccccc1O (centres undefined)	AmpC no deterg inconclusive, Pf growth 48h 8.28µM, Pf growth 96h inconclusive
CCC(=O)N1CCc2cc(S(=O)(=O)CCC(=O)N3CCN(c4ccccc4)CC3)ccc21	Pf growth 48h inconclusive, AmpC detergent inconclusive
CCOc1cc(OCC)nc(S(C)(=O)=O)n1	Pf growth 48h inconclusive, Pf growth 96h inconclusive
CCN(CC)CCN(Cc1cc2cc3c(cc2[nH]c1=O)OCO3)C(=S)NCc1ccco1	Pf growth 96h 6.6µM
O=C(O)c1ccc(S(=O)(=O)Nc2ccc3c(c2)OCCO3)cc1	Sm TGR inh 32µM, Pf growth 96h inconclusive
O=[N+]([O-])c1nn(-c2ccc3c(c2)OCCO3)n(O)c1=NCc1ccc(F)cc1	none
Cc1ccc(NC(=O)CSCC(=O)Nc2ccc(S(=O)(=O)N3CCCC3)cc2)cc1	Pf growth 48h inconclusive
O=C(Nc1sc2c(c1-c1nc3ccccc3[nH]1)CCCC2)C1CCCC1	Pf growth 48h 11.7µM, Pf growth 96h 13.1µM
CN(Cc1ccccc1)C(=O)COC(=O)c1cc(S(=O)(=O)N(C)C)ccc1N1CCCC1	Pf growth 48h 9.3µM, Pf growth 96h 12µM
Cc1cnc(CN2CCCC(C(=O)c3ccc4c5c(cccc35)CC4)C2)[nH]1 (centres undefined)	Pf growth 48h inconclusive, Pf growth 96h inconclusive (no result: Sm TGR inh)
O=C(CCS(=O)(=O)c1cccc2nonc12)NC1CCCCCC1	Sm TGR inh 44.7µM
CC(=O)c1ccc(NC(=S)NCCc2ccc(S(N)(=O)=O)cc2)cc1	Sm TGR inh 40µM
Cc1cccc2cc(CN(Cc3ccco3)C(c3nnnn3CCc3ccccc3)C(C)C)c(=O)[nH]c12 (centres undefined)	Pf growth 48h 1.9µM
CCN(CC)CCCNC(=O)C1CCN(S(C)(=O)=O)CC1	none (no result: AmpC no deterg, Pf growth 48h, Pf growth 96h, SARS PLpro yeast)
CCOC(=O)c1cnc(NCc2ccccc2OC)c2ccccc12	none (no result: AmpC no deterg, Pf growth 48h, Pf growth 96h, SARS PLpro yeast)
CCN(C(=O)CSc1ncc(S(=O)(=O)c2ccc(C)c(Cl)c2)c(=O)[nH]1)c1cccc(C)c1	none (no result: AmpC no deterg, Pf growth 48h, Pf growth 96h, SARS PLpro yeast)
CCC(=O)N1CCc2cc(S(=O)(=O)CCC(=O)O)ccc21	Pf growth 96h 7.4µM
COc1ccc([C@]23Cc4ccccc4C(O2)C2=C(O3)C(=O)c3ccccc3C2=O)cc1	Sm TGR inh 7.08µM, Pf growth 48h 1.51µM, AmpC detergent inconclusive
COc1ccc(NC(=O)C2CCCCN2S(=O)(=O)c2ccc(F)cc2)cc1 (centres undefined)	AmpC no deterg 3.2µM, Pf growth 96h 0.59µM
CCOc1ccc(NC(=O)CN(C)Cc2cc(=O)n3c(-c4ccccc4)csc3n2)cc1OCC	Pf growth 48h inconclusive, AmpC detergent inconclusive, Pf growth 96h inconclusive
COC(=O)c1ccccc1C(=O)N(Cc1cccnc1)CC1CCCN(C2CCCCC2)C1 (centres undefined)	Pf growth 48h inconclusive, Pf growth 96h 13µM
CCn1c(=O)c2cc(C(=O)N3CCN(C)CC3)sc2c2ccccc21	AmpC no deterg 0.631µM
C=CCCC(=O)Nc1nc(C)c(-c2csc(Nc3ccc(Cl)cc3Cl)n2)s1	Pf growth 48h inconclusive, Pf growth 96h 8.3µM
O=C(CCC1CCCC1)NNC(=O)c1cc2ccccc2cc1O	AmpC no deterg inconclusive
Cc1cc(O)c(C(C)C)cc1N=Cc1ccccc1O	Sm TGR inh 4µM, Pf growth 48h inconclusive, Pf growth 96h inconclusive
